Screens from PubChem BioAssay.
CASP6 VEID inh – caspase-6 (human) enzyme inhibition; purified caspase-6, Z-VEID-R110 cleavage fluorescence; inhibition, % at 12.5 µM; 350,000 tested, 0.53% active;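 active means mean inhibition across replicates at least about 35%, with every replicate also reaching that limit, limit read from the data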
Target sequence (P55212 24-179 limits assumed): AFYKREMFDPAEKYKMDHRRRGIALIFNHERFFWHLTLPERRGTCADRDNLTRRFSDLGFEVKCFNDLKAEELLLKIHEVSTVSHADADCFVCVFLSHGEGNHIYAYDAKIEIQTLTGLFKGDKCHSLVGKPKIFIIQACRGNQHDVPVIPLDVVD
Target sequence (P55212 194-293 limits assumed): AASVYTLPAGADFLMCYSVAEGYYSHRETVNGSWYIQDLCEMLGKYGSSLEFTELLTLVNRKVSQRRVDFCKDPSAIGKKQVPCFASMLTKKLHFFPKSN
UHRF1 MBD2 ctr – UHRF1 methyl-DNA binding inhibition; Q96T88; UHRF1 binding to methylated oligo, TR-FRET; inhibition, % at 4.4 µM; 370,000 tested, 0.75% active; AID 687016; in the data active means inhibition above about 21%;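 further: UHRF1 SRA domain binding a hemimethylated CpG hairpin DNA probe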
LEDGF integ inh – blocks HIV-1 LEDGF/p75-dependent DNA integration | TR-FRET IN-LEDGF/p75 DNA integration, Eu/Cy5 | inhibition, % at 3.7 µM | 370,000 tested, 0.64% active | AID 743269;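 active means inhibition above the screen-wide mean plus 3 SD, cut at about 13% in these data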;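 further: signal is the Cy5 over europium emission ratio at 671 and 618 nm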
MBD2 inh – blocks human MBD2 binding to methylated DNA; Q9UBB5; TR-FRET, MBD2 binding to methylated oligonucleotide; inhibition, % at 4.4 µM; 370,000 tested, 0.31% active; in the data active means inhibition above about 13%
Hits are given with their value; i = inactive; nt = no result shown. Only some compounds are listed: those with a hit (about 1.4% of all), similar ones and a draw of the others.

SMILES	CASP6 VEID inh	UHRF1 MBD2 ctr	LEDGF integ inh	MBD2 inh
Cc1ccc(-c2nnc3ccc(SCC(=O)NCc4ccco4)nn23)cc1	nt	21.7	i	i
COc1ccc(S(=O)(=O)Nc2ccc3c(c2)C(=O)N(C)C[C@H](OC)[C@@H](C)CN[C@H](C)CO3)cc1	i	nt	nt	nt
Cc1ccc(-c2ccc(CN3C(C)C(=O)N(Cc4cn(Cc5ccco5)nn4)CCS3(=O)=O)cc2)cc1 (configuration not stated)	i	i	i	i
Cc1cccc(-n2nc3c(c2NC(=O)c2ccco2)CSC3)c1C	nt	i	29	i
CCCC(=O)Nc1nc2ccc(OCC)cc2s1	i	i	i	i
CCOC(=O)c1sc(C)c2c(=O)n(Cc3ccc(Cl)cc3)cnc12	49.9	i	i	i
S=C(NCCc1ccccc1)N1CCCC1	i	27.1	i	i
O=C(CCS(=O)(=O)c1ccc(Br)cc1)Nc1cc(F)ccc1F	59	i	i	i
C[C@H]1CN([C@@H](C)CO)C(=O)c2cc(NC(=O)Nc3ccc4c(c3)OCO4)ccc2O[C@H]1CN(C)CC1CCCCC1	i	nt	nt	nt
O=C(Nc1ccc(S(=O)(=O)NCC2CCCO2)cc1)c1ccc(Cl)cc1[N+](=O)[O-] (configuration not stated)	i	i	i	i
CCOc1ccccc1NC(=O)CCS(=O)(=O)c1ccc(Br)cc1	71	i	i	i
O=C(COC(=O)/C=C/c1ccco1)NCc1ccccc1Cl	i	i	i	i
Cc1ccccc1CN1[C@@H](C)[C@H](c2ccccc2)Oc2cccc(NCC(C)C)c2S1(=O)=O	63	i	i	i
c1ccc(Nc2cccc(Nc3ccccc3)c2)cc1	nt	i	i	i
CCNc1nc(NCC)nc(N/N=C/c2ccc(OC)cc2)n1	i	53	i	i
COc1ccc2c(COC(=O)CC3Sc4ccccc4NC3=O)cc(=O)oc2c1 (configuration not stated)	i	i	i	i
Cc1[nH]n(S(=O)(=O)c2ccccc2)c(=O)c1N=Nc1cccc(Cl)c1	i	34	i	i
C[C@H](CO)N1C[C@H](C)[C@@H](CN(C)Cc2ccncc2)OCCCC[C@H](C)Oc2ccc(NC(=O)CCC(F)(F)F)cc2C1=O	i	nt	nt	nt
O=C([C@H]1[C@H](CO)[C@H]2Cn3c(ccc(-c4ccccc4F)c3=O)[C@@H]1N2C(=O)C1CCC1)N1CCCCC1	i	nt	nt	nt
CCN(C1CCCCC1)S(=O)(=O)c1cc(C)ccc1OC	nt	i	i	i
O=C(COC(=O)c1ccc[nH]c1=O)NC1CCCCCC1	i	56	i	i
Cc1ccc(S(=O)(=O)Oc2ccccc2N2C(=O)C3C4CCC(C4)C3C2=O)cc1 (configuration not stated)	i	i	i	i
CO[C@H]1CN(C)C(=O)c2ccc(NC(=O)C3CCCC3)cc2OC[C@@H](C)N(C)C[C@H]1C	i	nt	nt	nt
CCOc1ccc(NC(=O)CCS(=O)(=O)c2ccc(Br)cc2)cc1	66	i	i	i
Cc1ccc(CCNC(=O)CCS(=O)(=O)c2ccc(Br)cc2)cc1	i	24	i	i
SMILES	CASP6 VEID inh	UHRF1 MBD2 ctr	LEDGF integ inh	MBD2 inh
COCCOC(=O)c1[nH]c2c(c1C)C(=O)CC(c1ccco1)C2 (configuration not stated)	50	33	16	i
O=C1CN(Cc2ccccc2)C[C@H]2[C@@H](c3ccc(-c4cccnc4)cc3)[C@H](CO)N12	i	nt	nt	nt
CCOc1ccc2[nH]c3c(NCCO)ncnc3c2c1	i	i	i	i
O=C(CCl)N1CCN(S(=O)(=O)c2ccc3ccccc3c2)CC1	74.1	i	i	i
Cc1ccc(C2=NC(=O)/C(=C/c3cc(O)c(O)c(Br)c3)S2)cc1	79	50	89	38
Cc1cnc(C(=O)OCC(=O)N2C(C)CCCC2C)cn1 (configuration not stated)	i	24	i	i
Cc1ccc(CS/C(Nc2ccccc2C)=C(\C#N)C(=O)NCc2ccco2)c(C)c1	nt	i	i	i
O=C(COc1cccnc1[N+](=O)[O-])Nc1ccc(F)cc1	i	i	i	i
O=C(COC(=O)c1ccc([N+](=O)[O-])o1)NC1CCCCC1	35.8	i	i	i
NS(=O)(=O)c1ccc(NC(=O)C2Cc3ccccc3CN2C(=O)c2ccco2)cc1 (configuration not stated)	45	i	i	i
N#C[C@@H]1[C@H](c2ccc(C3=CCCCC3)cc2)[C@H](CO)N1S(=O)(=O)c1cccc(F)c1	i	nt	nt	nt
CCNc1nc(NCC)nc(N/N=C/c2ccccc2)n1	i	i	i	i
O=C1C2CCCCN2C(=O)N1CCCCN1CCN(c2cccc(Cl)c2)CC1 (configuration not stated)	i	i	i	i
CC(=O)N1CC=C2C(C#N)=C(N)C(C#N)(C#N)[C@H](c3ccoc3)[C@H]2C1	nt	i	i	i
COc1cccc(N(CC(=O)NCCSc2ccc(Cl)cc2)S(C)(=O)=O)c1	i	27	i	i
